The results in this text go back to ChEMBL document CHEMBL1157539, “Thousands of chemical starting points for antimalarial lead identification” (Nature, 2010).

What is called Inhibition is the drop in the measured response relative to a control, in per cent. A higher Inhibition goes with a strong effect.

SMILES strings stand for the structures.

Common to all, as to assay type: functional
Test [1] relates to Plasmodium falciparum. As to the kind of experiment: GSK_TCMDC: Inhibition of Plasmodium falciparum 3D7 in whole red blood cells, using parasite LDH activity as an index of growth. Test compounds present at 2uM.
Test [2] relates to Plasmodium falciparum. As to the kind of experiment: GSK_TCMDC: Inhibition of Plasmodium falciparum Dd2 in whole red blood cells, using parasite LDH activity as an index of growth. Test compounds present at 2uM.
For a further test, the system named is HepG2. Description: GSK_TCMDC: Percent inhibition of human HepG2 cell line. Test compounds present at 10uM.

Consider `Cl.N#Cc1ccc2c(c1)CCN(CCC1CCC(NC(=O)c3ccc(-c4ccccn4)s3)CC1)CC2` (stereo not drawn), for which the Inhibition in the test with Plasmodium falciparum [1] amounted to 92%; with Plasmodium falciparum [2], 9%; with HepG2, 16%.

Turning to `COCCNCc1ncsc1-c1ccc2c(Nc3cc(O)ccc3C)ccnc2c1`, the Inhibition with Plasmodium falciparum [1] is on record as 100%; with Plasmodium falciparum [2], 40%; in the test with HepG2 it was 9%.

Take `OC(CNc1ccnc(Nc2cccc(Cl)c2)n1)c1ccc(C(F)(F)F)cc1` (stereo not drawn): the results for the Inhibition in the test on Plasmodium falciparum [1], with Plasmodium falciparum [2] and with HepG2 were 100%, 61% and 13%, respectively.

With `COc1cc(C(=O)Nc2ccc(-c3nc4ccccc4[nH]3)cc2)cc(OC)c1OC`, the figures for the Inhibition with Plasmodium falciparum [1], in the test with Plasmodium falciparum [2] and with HepG2 were 99%, 33% and 13%, respectively.

`Cc1c(NC(=O)COc2ccc(Cl)cc2C(=O)c2cc(F)cc(C(F)(F)F)c2)ccc2ncsc12`: the values for the Inhibition in the test with Plasmodium falciparum [1], in the test on Plasmodium falciparum [2] and with HepG2 were 86%, 18% and 0%, respectively.

`O=C(/C=C/c1ccc(Cl)c(Cl)c1)N1CCC(CNCc2cccc3cc[nH]c23)CC1`: the Inhibition in the test on Plasmodium falciparum [1] was determined as 85%; with Plasmodium falciparum [2], 14%; in the test on HepG2, 1%.

In the case of `O=C(Nc1ccccc1)c1nn(CCCN2CCC(N3CCCC3)CC2)cc1-c1ccc(Cl)c(Cl)c1`, the Inhibition in the test on Plasmodium falciparum [1] turned out to be 100%; in the test on Plasmodium falciparum [2], 98%; in the test with HepG2, 31%.

Regarding `O=C(NCCCc1ccccc1)c1csc(C2CCCN(C(=O)c3ccc(O)c(-c4cccc5ccccc45)c3)C2)n1` (stereo not drawn), the Inhibition in the test on Plasmodium falciparum [1] was 97%; in the test on Plasmodium falciparum [2], 98%; with HepG2, 3%.

For `COc1ccc2c(c1)S(=O)(=O)N=C(N1CCCC1c1ccc(Cl)c(Cl)c1)N2C.O=C(O)C(F)(F)F` (stereo not drawn), the Inhibition is reported as 89% with Plasmodium falciparum [1], 19% in the test on Plasmodium falciparum [2] and 0% in the test on HepG2.

Turning to `Cc1[nH]c(C)c([N+](=O)[O-])c(=O)c1-c1ccc(Oc2ccccc2)cc1`, the results for the Inhibition in the test with Plasmodium falciparum [1], with Plasmodium falciparum [2] and in the test on HepG2 were 98%, 97% and 11%, respectively.

Regarding `O=C(NCCCNc1ccc2ccccc2n1)c1cc2c(Cl)cc(Cl)cc2[nH]1`, the Inhibition in the test with Plasmodium falciparum [1] was found to be 100%; with Plasmodium falciparum [2], 100%; in the test with HepG2, 40%.
